Results published in PubChem BioAssay (Tox21).
Several values for one entry are separate records, joined by “and”; a condition that tells them apart may be missing. Equal entries are not always repeated. Results filed as inconclusive are left out. Activity calls are given as the source filed them. Calls come from the whole dose curve; as a rule, active = well fitted curve in the direction sought with a large enough effect in the repeat runs; inconclusive = weak or mixed curves; inactive = no such curve, though single readings can be large; an effect the other way counts as inactive or inconclusive.

Key:
[1] = qHTS RealTime-Glo MT Cell Viability Assay in HepG2 cells - 40 hour (AID 1224870); note: nearly all actives have a fitted effect of over 50% in size
Procedure, shortened: (§1)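 HepG2 cells (600/well) mixed with RealTime-Glo MT reagent, settled 5 h at 37 C/5% CO2 before compound addition. Nonlytic NanoLuc luminescence from viable-cell prosubstrate reduction read repeatedly during 40 h treatment at 37 C.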

[2] = A CellTox Green Cytotoxicity Assay to monitor cytotoxicity in HEK293 cells - 40 hour (AID 1224871); note: nearly all actives have a fitted effect of over 45% in size
Procedure, shortened: (§2)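 Nonlytic real-time cytotoxicity: HEK293 + CellTox Green reagent plated, 5 h preincubation, pintool compound addition (23 nL in DMSO), 37 C for 40 h, fluorescence measured at successive time points.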

[3] = qHTS RealTime-Glo MT Cell Viability Assay in HEK293 cells - 16 hour (AID 1224872); note: top concentration of the series differs between compounds; nearly all actives have a fitted effect of over 50% in size
Procedure, shortened: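 HEK293 cells were seeded at 600 cells/well together with NanoLuc luciferase and cell-permeant prosubstrate, preincubated 5 h at 37 C/5% CO2, then given compound in DMSO by pintool. Luminescence from viable-cell prosubstrate reduction was read repeatedly over 40 h.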

[4] = qHTS RealTime-Glo MT Cell Viability Assay in HepG2 cells - 8 hour (AID 1224873); note: nearly all actives have a fitted effect of over 55% in size
Procedure, shortened: as §1

[5] = qHTS RealTime-Glo MT Cell Viability Assay in HEK293 cells - 40 hour (AID 1224874); conditions: RealTime-Glo luminescence; max response: stronger effect = lower value; note: nearly all actives have a fitted effect of over 50% in size
Procedure, shortened: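 Cells were seeded together with NanoLuc luciferase and a prosubstrate that viable cells reduce to a luciferase substrate. After a 5 h incubation at 37 C/5% CO2, compounds were added and luminescence was measured repeatedly during 40 h of treatment.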

[6] = A CellTox Green Cytotoxicity Assay to monitor cytotoxicity in HEK293 cells - 24 hour (AID 1224875); note: series mostly up to about 77 µM; nearly all actives have a fitted effect of over 45% in size
Procedure, shortened: as §2

[7] = A CellTox Green Cytotoxicity Assay to monitor cytotoxicity in HepG2 cells - 16 hour (AID 1224876); note: nearly all actives have a fitted effect of over 45% in size
Procedure, shortened: (§3)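 Read-out is fluorescence of a cyanine dye excluded from live cells that stains DNA of dead HepG2 cells, with signal proportional to cytotoxicity. Plates were read at 0, 8, 16, 24, 32 and 40 h after compound addition.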

[8] = qHTS RealTime-Glo MT Cell Viability Assay in HepG2 cells - 32 hour (AID 1224877); note: nearly all actives have a fitted effect of over 55% in size
Procedure, shortened: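 HepG2 cells were seeded at 600 cells/well together with NanoLuc luciferase and a cell-permeant prosubstrate, preincubated 5 h at 37 C/5% CO2, then pin-dosed with compounds in DMSO. Nonlytic luminescence from viable cells was read at each time point.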

[9] = A CellTox Green Cytotoxicity Assay to monitor cytotoxicity in HepG2 cells - 24 hour (AID 1224878); note: nearly all actives have a fitted effect of over 45% in size
Procedure, shortened: as §3

[10] = A CellTox Green Cytotoxicity Assay to monitor cytotoxicity in HepG2 cells - 40 hour (AID 1224879); note: nearly all actives have a fitted effect of over 40% in size
Procedure, shortened: as §3
% is set by controls: 0 for no effect and ±100 for the full control effect.

CCOC(=O)CC(C)=O
inactive: Potency [1] | Potency [2] | Potency [3] | Potency [4] | max response [5] 14.1% | Potency [6] | Potency [7] | Potency [8] | Potency [9] | Potency [10]

CC(C)=CCCC(C)CC(=O)O (stereo not given)
inactive: Potency [1] | Potency [2] | Potency [3] | Potency [4] | max response [5] 2.41% | Potency [6] | Potency [7] | Potency [8] | Potency [9] | Potency [10]

Oc1ccc(C2CNCCc3c2cc(O)c(O)c3Cl)cc1 (stereo not given)
inactive: Potency [1] | Potency [2] | Potency [3] | Potency [4] | max response [5] -10.9% | Potency [6] | Potency [7] | Potency [8] | Potency [9] | Potency [10]

Nc1c2c(nc3ccccc13)CCCC2O (stereo not given)
inactive: Potency [1] | Potency [2] | Potency [3] | Potency [4] | max response [5] 24.6% | Potency [6] | Potency [7] | Potency [8] | Potency [9] | Potency [10]

O=C(O)Cc1ccc(CCNS(=O)(=O)c2ccc(Cl)cc2)cc1
inactive: Potency [1] | Potency [2] | Potency [3] | Potency [4] | max response [5] -1.15% | Potency [6] | Potency [7] | Potency [8] | Potency [9] | Potency [10]

NS(=O)(=O)c1cc(C(=O)O)cc(N2CCCC2)c1Oc1ccccc1
inactive: Potency [1] | Potency [2] | Potency [3] | Potency [4] | max response [5] -15.6% | Potency [6] | Potency [7] | Potency [8] | Potency [9] | Potency [10]

C[N+](C)(C)CCCCCC[N+](C)(C)C
inactive: Potency [1] | Potency [2] | Potency [3] | Potency [4] | max response [5] 3.71% and 1.42% | Potency [6] | Potency [7] | Potency [8] | Potency [9] | Potency [10]

CC(C)CCCC(C)N (stereo not given)
inactive: Potency [1] | Potency [2] | Potency [3] | Potency [4] | max response [5] 5.83% | Potency [6] | Potency [7] | Potency [8] | Potency [9] | Potency [10]

CCCCOCCOCCOCCCC
inactive: Potency [1] | Potency [2] | Potency [3] | Potency [4] | max response [5] 3.79% | Potency [6] | Potency [7] | Potency [8] | Potency [9] | Potency [10]

CCc1nccnc1CC
inactive: activity change, negative = cytotoxic [1] -2.15% [at 15.8 µM] | Potency [2] | activity change, negative = cytotoxicity [3] 5.29% [at 15.8 µM] | viability change, negative = cytotoxic [4] 1.16% [at 15.8 µM] | max response [5] 3.61% | activity change [6] -5.25% [at 15.8 µM, stronger effect = higher value] | cytotoxicity increase [7] 1.53% [at 15.8 µM] | activity change, negative = cytotoxic [8] -1.59% [at 15.8 µM] | cytotoxicity [9] 0.289% [at 15.8 µM] | cytotoxicity increase [10] 0.942% [at 15.8 µM]

C1OCOCO1
inactive: Potency [1] | Potency [2] | Potency [3] | Potency [4] | max response [5] 2.99% | Potency [6] | Potency [7] | Potency [8] | Potency [9] | Potency [10]

O=C1NC(=O)[C@@]2(CCOc3ccc(F)cc32)N1
inactive: Potency [1] | Potency [2] | Potency [3] | Potency [4] | max response [5] 10% | Potency [6] | Potency [7] | Potency [8] | Potency [9] | Potency [10]

O=C(O)c1ccccc1OP(=O)(O)O
inactive: Potency [1] | Potency [2] | Potency [3] | Potency [4] | max response [5] -0.358% | Potency [6] | Potency [7] | Potency [8] | Potency [9] | Potency [10]

CS(=O)(=O)O
inactive: Potency [1] | Potency [2] | Potency [3] | Potency [4] | max response [5] 2.93% | Potency [6] | Potency [7] | Potency [8] | Potency [9] | Potency [10]

OCCCC1CCCCC1
inactive: Potency [1] | Potency [2] | Potency [3] | Potency [4] | max response [5] 11.3% | Potency [6] | Potency [7] | Potency [8] | Potency [9] | Potency [10]

Cc1c(NC(C)C)c(=O)n(-c2ccccc2)n1C
inactive: Potency [1] | Potency [2] | Potency [3] | Potency [4] | max response [5] 2.55% | Potency [6] | Potency [7] | Potency [8] | Potency [9] | Potency [10]

CCCCCCCCCCCCCCCCC
inactive: Potency [1] | Potency [2] | Potency [3] | Potency [4] | max response [5] 5.06% | Potency [6] | Potency [7] | Potency [8] | Potency [9] | Potency [10]

NS(=O)(=O)c1cc(C(=O)NN2C[C@H]3[C@H]4CCC(C4)[C@H]3C2)ccc1Cl
inactive: Potency [1] | Potency [2] | Potency [3] | Potency [4] | max response [5] -21.1% | Potency [6] | Potency [7] | Potency [8] | Potency [9] | Potency [10]

CCCN(CCC)CCc1cccc2c1CC(=O)N2
inactive: Potency [1] | Potency [2] | Potency [3] | Potency [4] | max response [5] 5.11% | Potency [6] | Potency [7] | Potency [8] | Potency [9] | Potency [10]

CN1CCC(=C2c3ccccc3CC(=O)c3sccc32)CC1
inactive: Potency [1] | Potency [2] | Potency [3] | Potency [4] | max response [5] -28.2% | Potency [6] | Potency [7] | Potency [8] | Potency [9] | Potency [10]

Cc1ccc(Cl)cc1Cl
inactive: Potency [1] | Potency [2] | Potency [3] | Potency [4] | max response [5] 13.6% | Potency [6] | Potency [7] | Potency [8] | Potency [9] | Potency [10]

CC1=CC(C)C(C=O)CC1 (stereo not given)
inactive: Potency [1] | Potency [2] | Potency [3] | Potency [4] | max response [5] -0.371% | Potency [6] | Potency [7] | Potency [8] | Potency [9] | Potency [10]
